sEH inh: soluble epoxide hydrolase inhibitors, primary screen, biochemical, human sEH | Bifunctional epoxide hydrolase 2 (Homo sapiens), P34913 | recombinant human sEH enzymatic activity assay | inhibition, % at 2 µM | actives 0.34% (n = 91,000) | AID 707, 2007; in the data active = inhibition above about 80%
sEH act: soluble epoxide hydrolase activators, primary screen, biochemical, human sEH. Bifunctional epoxide hydrolase 2 (Homo sapiens), P34913. purified human sEH enzymatic activity, activator screen. activation, % at 2 µM. actives 0.04% (n = 91,000). AID 717, 2007; in the data active = activation above about 37%
CYP2C9 inhib: blockers of cytochrome P450 2C9 activity – biochemical, luminescence, ADME assay, primary screen; P11712; actives 20% (n = 96,000); CYP2C9 Supersomes, luciferin-H conversion; inhibition, % at 5 µM;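 active = blocking of liver enzyme CYP2C9 beyond about 50% at 5 µM, limit read from the data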
Target sequence (P11712 whole entry, looked up): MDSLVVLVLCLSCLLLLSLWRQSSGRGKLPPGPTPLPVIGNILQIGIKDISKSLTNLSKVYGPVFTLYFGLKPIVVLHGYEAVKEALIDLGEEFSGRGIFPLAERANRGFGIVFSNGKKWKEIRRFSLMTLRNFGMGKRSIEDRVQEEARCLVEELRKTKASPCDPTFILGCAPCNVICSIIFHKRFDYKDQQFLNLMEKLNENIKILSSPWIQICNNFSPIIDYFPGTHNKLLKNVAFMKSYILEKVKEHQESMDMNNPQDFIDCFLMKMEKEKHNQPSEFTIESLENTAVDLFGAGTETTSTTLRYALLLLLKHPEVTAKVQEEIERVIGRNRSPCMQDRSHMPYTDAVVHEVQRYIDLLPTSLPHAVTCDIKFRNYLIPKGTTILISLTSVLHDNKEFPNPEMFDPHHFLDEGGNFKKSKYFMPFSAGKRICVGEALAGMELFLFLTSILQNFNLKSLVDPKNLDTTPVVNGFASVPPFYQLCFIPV
CYP2C19 inh: blockers of cytochrome P450 2C19 activity – biochemical, luminescence, ADME assay, primary screen; P33261; CYP2C19 Supersomes, luciferin-H EGE luminescence, 30 min; inhibition, % at 5 µM; actives 21% (n = 96,000); AID 778, 2007;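 active = CYP2C19 inhibition above a set limit at 5 µM in the primary screen, cut at about 50% in these data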
CYP2C9 act: human CYP2C9 activators, primary screen, biochemical, luminescence. Cytochrome P450 2C9 (Homo sapiens), P11712. recombinant CYP2C9, luciferin-H conversion; hits give high values; factor 1 = untreated enzyme, 0 = blocked. activation factor at 5 µM. actives 1.4% (n = 96,000). AID 1024, 2008;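 active = activation factor of 2 or more for CYP2C9 at a 5 µM dose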
CYP2C19 act: human CYP2C19 activators, primary screen, biochemical, luminescence | AID 1025, 2008 | activation factor at 5 µM | 96,000 tested, under 10 active | Cytochrome P450 2C19 (Homo sapiens), P33261 | recombinant CYP2C19, luciferin-H EGE luminescence; hits give high values; 0 = fully inhibited enzyme, 1 = untreated enzyme;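 active = activation factor of at least 2 at 5 µM in the primary screen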
Numbers stand for hits; . = inactive; / = no result given. Hits are enriched below; roughly 27% of the tested compounds scored in any of these assays.

SMILES	sEH inh	sEH act	CYP2C9 inhib	CYP2C19 inh	CYP2C9 act	CYP2C19 act
COc1ccc([N+](=O)[O-])cc1NC(=O)CSc1ccccc1	.	.	.	93	.	.
Cc1ccc(C(=O)/C=C/c2ccc(-c3ccccc3[N+](=O)[O-])o2)cc1	.	.	58	.	.	.
CCn1c(SCC(=O)OC(C)C)nnc1-c1cccc(Cl)c1	/	/	.	54.8	.	.
NC(=O)C1CC(=O)N(Cc2ccc3c(c2)OCO3)C(=Nc2ccccc2)S1 (configuration not stated)	.	.	51.7	95.9	.	.
Cn1c(=O)c2c(nc(CN3CCN(C(=O)c4ccco4)CC3)n2Cc2ccccc2F)n(C)c1=O	.	.	.	.	.	.
O=C(Nc1ccccc1N1CCN(C(=O)c2ccccc2)CC1)c1cc2ccccc2o1	.	.	95.6	96.9	.	.
COc1ccccc1S(=O)(=O)Cc1ccc(C(=O)NCc2cccnc2)o1	.	.	.	.	.	.
C=CCC(Nc1ccccc1)C12C=CC(O1)C(C(=O)OC)=C2C(=O)OC (configuration not stated)	.	.	/	/	/	/
Cc1cc(NC(=O)C2CC=CCC2C(=O)O)no1 (configuration not stated)	.	.	.	.	.	.
CC(=O)c1c(C)[nH]c(C(=O)CSc2nc3ccc(C)cc3[nH]2)c1C	.	.	94	90	.	.
O=C(CCCn1c(=O)[nH]c2cc(Cl)ccc2c1=O)NCCC1=CCCCC1	.	.	.	.	.	.
Cc1cc(NC(=O)c2ccccc2Cl)c(C(C)C)cc1O	.	.	.	65	3.1	.
CCOC(=O)N1CCN(C(=O)CCCn2c(=S)[nH]c3ccccc3c2=O)CC1	.	.	.	52	.	.
CCC(=O)N1CCN(c2ccccc2NC(=O)COc2ccccc2Cl)CC1	.	.	94	87	.	.
Cc1ccc(N2CC(C(=O)N/N=C/c3cccc([N+](=O)[O-])c3)CC2=O)cc1 (configuration not stated)	.	.	.	.	.	.
CCN=c1scc(-c2ccc3c(c2)NC(=O)CO3)n1N=C1CCCC1	.	.	.	54	.	.
COc1cc(C(=O)NCCCNc2nc3cc(C)cc(C)c3cc2C#N)cc(OC)c1OC	.	.	.	57.4	.	.
CCOC(=O)N1CCN(C(=O)CCCn2c(=O)[nH]c3ccccc3c2=O)CC1	.	.	.	.	.	.
CN1C(=O)c2ccc(C(=O)NC3CCCCC3)cc2C1=O	.	.	.	.	.	.
CC1Cc2nc(SCC(=O)Nc3ccc(F)cc3F)n(C)c(=O)c2S1 (configuration not stated)	.	.	53	.	.	.
COC(=O)c1sccc1-n1cccc1C(=O)NCc1ccccc1	.	.	.	.	.	.
CN(C)C(/C=C/Nc1ccc(F)cc1)=C(C#N)C#N	/	/	.	58.8	.	.
CCC(CC)NC(=O)c1cc2c(C)nn(Cc3ccccc3Cl)c2s1	.	.	71	.	.	.
O=C(O)C1CCCCC1C(=O)NC1CCCCC1 (configuration not stated)	.	.	.	.	.	.
O=C(CCCC(=O)N1CCN(c2ccccc2F)CC1)N1CCN(c2ccccc2F)CC1	.	.	.	.	.	.
SMILES	sEH inh	sEH act	CYP2C9 inhib	CYP2C19 inh	CYP2C9 act	CYP2C19 act
COc1cccc(NC(=O)C(=O)N/N=C/c2cc(C)n(-c3ccc(Cl)c(Cl)c3)c2C)c1	.	.	.	57.1	.	.
COc1ccc(C2CC(c3ccccc3)n3nc(NC(=O)c4cccs4)nc3N2)cc1 (configuration not stated)	.	.	53	.	.	.
O=C(NC1CC2CCC(C1)N2C(=O)NC1CCCCC1)NC12CC3CC(CC(C3)C1)C2 (configuration not stated)	/	/	.	.	.	.
O=C1CC(N2CCN(Cc3ccc4c(c3)OCO4)CC2)C(=O)N1CCc1ccccc1 (configuration not stated)	/	/	.	.	.	.
CN(C(=O)c1ccncc1)c1nnc(-c2cnccn2)s1	.	.	97	89	.	.
COc1ccc(NC(=O)CN(c2cccc(C(F)(F)F)c2)S(C)(=O)=O)cc1OC	.	.	.	.	.	.
O=C(Nc1ccc(Br)cc1)c1ccc(N2C(=O)C3CC=C(Cl)CC3C2=O)cc1 (configuration not stated)	.	.	74	.	.	.

Compound activity: PubChem BioAssay, several laboratories
